{"source": "PubChem BioAssay AID686978", "about": "(National Center for Advancing Translational Sciences (NCATS), 2013)", "note": "The whole screen tested about 420,000 compounds, of which about 64,000 (15%) were called active. Not shown: some 27% with an inconclusive outcome. The call rests on the fitted dose curve; in most records, active means well fitted inhibition curve with a large enough effect; inconclusive means small, poorly fitted or top-dose-only effect; inactive means flat fitted curve, though single readings scatter. A selection follows. On the % scale 0 is the no-effect control and ±100 the full control effect; potency means the concentration at half of the fitted maximal effect.", "data": [{"experiment": "qHTS for Inhibitors of human tyrosyl-DNA phosphodiesterase 1 (TDP1): qHTS in cells in absence of CPT; further: nearly all actives have a fitted effect of over 55% in size", "conditions": "DT40 Tdp1-/- hTDP1 cells, no CPT, ATP luminescence, 48 h; activity change, negative = growth inhibition: at 46.2 µM (top of the series)", "procedure,_shortened": "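Luminescent ATP content (CellTiter-Glo) served as the growth readout. Knockout chicken DT40 cells expressing human TDP1 were exposed to compounds without camptothecin for a minimum 48 hr at 37 °C.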", "values": [{"smiles": "CSc1nc2sc3c(c2c(=O)[nH]1)CCc1ccccc1-3", "activity change, negative = growth inhibition": "-1.5% (inactive)"}, {"smiles": "COc1cccc(CNn2cn[nH]c2=S)c1OCc1ccccc1", "activity change, negative = growth inhibition": "18.9% (inactive)"}, {"smiles": "CN(C)S(=O)(=O)N1CCC(Oc2cccc(C(=O)NCCCC3CCCC3)c2)CC1", "Potency": "7.31 µM (active)"}, {"smiles": "O=C(NNS(=O)(=O)c1ccc(F)cc1)c1cnccn1", "activity change, negative = growth inhibition": "-10% (inactive)"}, {"smiles": "CCOc1ccc(N/C(N)=N/c2nc(C)c(C)c(=O)[nH]2)cc1", "activity change, negative = growth inhibition": "-1.43% (inactive)"}, {"smiles": "CC1CCCCN1S(=O)(=O)c1ccc(S(=O)(=O)N(CC(=O)Nc2ccccc2)Cc2cccs2)cc1", "note": "(stereo not given)", "Potency": "25.9 µM (active)"}, {"smiles": "CCN1CCN(c2c(Cl)cccc2NC(=O)c2ccc(Br)o2)CC1", "Potency": "16.4 µM (active)"}, {"smiles": "Cc1cc(C)nc(Nc2n[nH]c(-c3ccccc3N)n2)n1", "activity change, negative = growth inhibition": "-26.2% (inactive)"}, {"smiles": "CCc1nnc(NC(=O)CCCSc2nc3ccccc3[nH]2)s1", "activity change, negative = growth inhibition": "-6.59% (inactive)"}, {"smiles": "CN(C)c1ccc(NC(=O)c2ccncc2)c2ccccc12", "activity change, negative = growth inhibition": "-1.64% (inactive)"}, {"smiles": "C=CCn1c(SCC(=O)NCc2ccccc2)nnc1-c1cc(Br)ccc1O", "activity change, negative = growth inhibition": "-18% (inactive)"}, {"smiles": "CCOc1ccc(-c2nnc(-c3ccco3)o2)cc1", "activity change, negative = growth inhibition": "2.07% (inactive)"}, {"smiles": "Cc1cc(C)c(C)c(S(=O)(=O)N[C@@H](C)C(=O)OC(C)C(=O)NC(N)=O)c1C", "note": "(stereo not given in full)", "activity change, negative = growth inhibition": "4.64% (inactive)"}, {"smiles": "O=C(Nc1nnc([C@H]2C[C@H](O)[C@@H](CO)O2)s1)c1cccc(Cl)c1", "activity change, negative = growth inhibition": "-8.67% (inactive)"}, {"smiles": "COc1ccccc1C(=O)NCC(=O)OCC(=O)NNC(=O)c1ccc(Br)cc1", "activity change, negative = growth inhibition": "-3.83% (inactive)"}, {"smiles": "CCCC(=O)N(CCN1CCOCC1)c1nc2ccc(OCC)cc2s1", "activity change, negative = growth inhibition": "-20% (inactive)"}, {"smiles": "O=c1c2cc3c(=O)n(CC4CCCO4)c(=O)c3cc2c(=O)n1CC1CCCO1", "note": "(stereo not given)", "activity change, negative = growth inhibition": "-6.38% (inactive)"}, {"smiles": "O=C(Nc1cccc(Cl)c1)c1csnn1", "activity change, negative = growth inhibition": "-4.55% (inactive)"}, {"smiles": "Cc1cccc(OCCC(=O)Nc2cc(S(=O)(=O)N3CCCCC3)ccc2N2CCOCC2)c1", "Potency": "20.6 µM (active)"}, {"smiles": "Cc1cccc(NC(=O)c2ccc(S(=O)(=O)N(C)c3ccccc3)cc2)n1", "Potency": "20.6 µM (active)"}, {"smiles": "COCCNC(=O)c1ccc2nc(Cc3ccc(OC)c(OC)c3)oc2c1", "activity change, negative = growth inhibition": "0.0783% (inactive)"}, {"smiles": "COc1cc(C(=O)Nc2ccc(OCc3cc(=O)n4ccc(C)cc4n3)cc2)cc(OC)c1OC", "activity change, negative = growth inhibition": "-9.6% (inactive)"}, {"smiles": "COc1ccc(C2CC(=O)Nc3sc(=N)c4c(N)c(C#N)c(N)nc4c32)cc1OC", "note": "(stereo not given)", "activity change, negative = growth inhibition": "-15.6% (inactive)"}, {"smiles": "O=C(N/N=C/c1ccc([N+](=O)[O-])o1)c1cccc(S(=O)(=O)N2CCOCC2)c1", "Potency": "18.4 µM (active)"}, {"smiles": "CCOC(=O)c1ccc(NC(=O)CC2C(=O)N(c3cccc(OC)c3)C(=O)N2C2CCCCC2)cc1", "note": "(stereo not given)", "Potency": "20.6 µM (active)"}, {"smiles": "O=C(Oc1ccc(-c2nc(-c3ccccn3)no2)cc1)c1ccccc1", "Potency": "9.2 µM (active)"}, {"smiles": "NC(=O)c1ccsc1NC(=O)c1ccco1", "activity change, negative = growth inhibition": "-9.46% (inactive)"}, {"smiles": "CCOC(=O)c1ccc(N2C(=O)CC(N3CCN(C(=O)c4ccccc4)CC3)C2=O)cc1", "note": "(stereo not given)", "activity change, negative = growth inhibition": "18.9% (inactive)"}, {"smiles": "O=C(COc1ccc(S(=O)(=O)Nc2cccc(C(F)(F)F)c2)cc1)N1CCOCC1", "activity change, negative = growth inhibition": "-13.8% (inactive)"}, {"smiles": "O=c1[nH]c(/C=C\\c2cccc(C(F)(F)F)c2)nc(O)c1[N+](=O)[O-]", "activity change, negative = growth inhibition": "-6.9% (inactive)"}, {"smiles": "Cc1ccccc1C(=O)N1CCC(C(=O)Nc2ccc(S(=O)(=O)N(C)C(C)C)cc2)CC1", "Potency": "20.6 µM (active)"}, {"smiles": "CCc1cccc(C)c1NS(=O)(=O)c1c(C)nc2sccn2c1=O", "activity change, negative = growth inhibition": "-19.2% (inactive)"}, {"smiles": "CCCOc1ccc(NC(=O)C2CCCNC2=O)cc1", "note": "(stereo not given)", "activity change, negative = growth inhibition": "0.653% (inactive)"}, {"smiles": "O=C(CCC(=O)N1CCCC1)Nc1ccc([N+](=O)[O-])cc1", "activity change, negative = growth inhibition": "2.85% (inactive)"}, {"smiles": "O=C(NC(Cc1ccccc1)C(=O)O)/C(=C\\c1ccccc1)NC(=O)c1ccco1", "note": "(stereo not given)", "activity change, negative = growth inhibition": "2.76% (inactive)"}, {"smiles": "COc1ccc(NC(=O)C2Cc3c(-c4ccc(Cl)cc4)ccnc3O2)cc1", "note": "(stereo not given)", "Potency": "13 µM (active)"}, {"smiles": "COc1ccc(C(C#N)N2N=C(C)CC2(C)C)cc1", "note": "(stereo not given)", "activity change, negative = growth inhibition": "-4.56% (inactive)"}, {"smiles": "O=C(NC(=O)c1ccccc1)NC(=O)c1ccccc1", "activity change, negative = growth inhibition": "-20.8% (inactive)"}, {"smiles": "O=C(NC1CCCCC1)C1CCCN(S(=O)(=O)c2cccs2)C1", "note": "(stereo not given)", "activity change, negative = growth inhibition": "-20.7% (inactive)"}, {"smiles": "COc1ccc(CCN(C)CCN2C(=O)c3ccccc3C2=O)cc1OC", "activity change, negative = growth inhibition": "-23.2% (inactive)"}, {"smiles": "Cc1nnsc1S(=O)(=O)Cc1ccccc1Cl", "activity change, negative = growth inhibition": "1.81% (inactive)"}, {"smiles": "CC1CC1C(=O)OCC(=O)c1c(N)n(C)c(=O)n(C)c1=O", "note": "(stereo not given)", "activity change, negative = growth inhibition": "8.67% (inactive)"}, {"smiles": "CCOC(=O)N1CCN(CCC(=O)Nc2cc(OC)ccc2OC)CC1", "activity change, negative = growth inhibition": "-3.04% (inactive)"}, {"smiles": "CCN(CC)S(=O)(=O)c1ccc(-c2cn3ccc(C)cc3n2)cc1", "Potency": "inactive"}, {"smiles": "Cc1ccc(-c2nnc3ccc(SCC(N)=O)nn23)cc1", "activity change, negative = growth inhibition": "-27% (inactive)"}, {"smiles": "CCOc1cccc2cc(C(=O)OCC(=O)Nc3c(C)cccc3CC)c(=O)oc12", "activity change, negative = growth inhibition": "-14.4% (inactive)"}, {"smiles": "COc1cc(C(=O)OCc2cc(=O)n3ccsc3n2)ccc1OC(C)C", "Potency": "20.6 µM (active)"}, {"smiles": "O=C(/C=C/c1ccc(Cl)cc1)Nc1ccc(S(=O)(=O)Nc2ncccn2)cc1", "activity change, negative = growth inhibition": "0.921% (inactive)"}, {"smiles": "O=C(Cc1ccccc1)Nc1cccc(C(=O)N/N=C/c2ccco2)c1", "activity change, negative = growth inhibition": "-23.6% (inactive)"}, {"smiles": "CC1CC(=NNC(=O)C2COc3ccccc3O2)CC(C)(C)C1", "note": "(stereo not given)", "activity change, negative = growth inhibition": "-27.9% (inactive)"}, {"smiles": "COc1cc(C(=O)N2C(=O)c3cccc(N)c3C2=O)cc(OC)c1OC", "activity change, negative = growth inhibition": "8.82% (inactive)"}, {"smiles": "CSc1ncccc1C(=O)OCc1ccc(Br)cc1", "activity change, negative = growth inhibition": "-0.34% (inactive)"}, {"smiles": "CCn1c(CSc2nc(C)cc(C)n2)nnc1SCC(N)=O", "activity change, negative = growth inhibition": "7.59% (inactive)"}, {"smiles": "COc1ccc(CN(C(=O)CSc2nnc(-c3ccc(OC)c(OC)c3)o2)c2ccc(F)cc2)cc1", "Potency": "23.1 µM (active)"}, {"smiles": "CS(=O)(=O)N(CC(=O)N1CCc2ccccc2C1)c1ccc(Br)cc1", "activity change, negative = growth inhibition": "-22.6% (inactive)"}, {"smiles": "Cc1ccc(C)c(NC(=O)CCC(=O)N/N=C2/CC(=O)CC(C)(C)C2)c1", "activity change, negative = growth inhibition": "-11.3% (inactive)"}, {"smiles": "CC(C)Nc1ccc(-n2nc3ccccc3[n+]2[O-])cc1", "activity change, negative = growth inhibition": "-25.7% (inactive)"}, {"smiles": "CCOC(=O)NNC(=O)c1ccc(Cl)cc1", "activity change, negative = growth inhibition": "-8.72% (inactive)"}, {"smiles": "CN1C(=O)CC(c2ccccc2)C1=O", "note": "(stereo not given)", "activity change, negative = growth inhibition": "-6.89% (inactive)"}, {"smiles": "CC(=O)C1C(c2ccc(Cl)cc2)NC(=O)NC1(O)C(F)(F)F", "note": "(stereo not given)", "activity change, negative = growth inhibition": "3.1% (inactive)"}, {"smiles": "O=C(c1ccc(F)cc1)N1CCCC(C(=O)N2CCCCC2)C1", "note": "(stereo not given)", "activity change, negative = growth inhibition": "4.71% (inactive)"}, {"smiles": "CC(C)C1Nc2c(C(=O)O)cccc2C(Nc2ccccc2C(=O)O)C1(C)C", "note": "(stereo not given)", "activity change, negative = growth inhibition": "3.53% (inactive)"}, {"smiles": "C=CCc1cc(C)ccc1OCCCn1ccnc1", "activity change, negative = growth inhibition": "-29.9% (inactive)"}, {"smiles": "O=C(O)C1CCN(c2ccc([N+](=O)[O-])cc2[N+](=O)[O-])CC1", "activity change, negative = growth inhibition": "-1.31% (inactive)"}, {"smiles": "COc1cc2ccccc2cc1C(=O)Nc1nc(C)c(C(C)=O)s1", "activity change, negative = growth inhibition": "-13.2% (inactive)"}, {"smiles": "Cc1cn(COC/C=C/c2ccccc2)c(=O)[nH]c1=O", "activity change, negative = growth inhibition": "-2.88% (inactive)"}, {"smiles": "CN1CCN(C(=O)c2ccc(-c3ccc(Br)cc3)o2)CC1", "activity change, negative = growth inhibition": "-18.3% (inactive)"}, {"smiles": "CCN(CC)c1ccc(/C=N/NC(=O)c2cnccn2)c(O)c1", "Potency": "4.11 µM (active)"}, {"smiles": "COc1cccc(C(=O)Nc2ccc3oc(-c4ccc5ccccc5c4)nc3c2)c1", "Potency": "10.3 µM (active)"}, {"smiles": "Fc1ccc(COc2cccc(-c3n[nH]c(=S)o3)c2)cc1", "activity change, negative = growth inhibition": "1.3% (inactive)"}]}]}
